Compound activity deposited in PubChem BioAssay by Sanford-Burnham Center for Chemical Genomics.
In the library only some 28% were active in any assay of this set; here they are far more common.
CYP2C19 activ = activators of human cytochrome P450 2C19; 96,000 tested, under 10 active; recombinant CYP2C19, luciferin-H EGE luminescence; active compounds read high; 0 = fully inhibited enzyme, 1 = untreated enzyme; P33261; activation factor at 5 µM;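 active = activation factor of at least 2 at 5 µM in the primary screen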;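 also: 0 = wells with 2.5 mM tranylcypromine and 1 = vehicle-only wells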
CD11b adhes enh = increases human CD11b/CD18 adhesion to fibrinogen | P05107+P11215 | K562 CD11b/CD18 adhesion to fibrinogen, ATPlite luminescence | activation, % at 10 µM | 93,000 tested, 0.07% active | AID 1499;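 active = 10 µM primary screen giving 50% or more activity, confirmed by 40% or more on retest at that dose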
CYP2C19 inh = human CYP2C19 inhibition; AID 778; 96,000 tested, 21% active; CYP2C19 Supersomes, luciferin-H EGE luminescence, 30 min; inhibition, % at 5 µM; P33261;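 active = CYP2C19 inhibition above a set limit at 5 µM in the primary screen, cut at about 50% in these data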;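 also: plate controls were negative control wells for no effect and 2.5 mM tranylcypromine positive control for full effect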
Mac1 fbg inh = CD11b/CD18-fibrinogen binding inhibition | P05107+P11215 | K562 CD11b/CD18 adhesion to fibrinogen, ATPlite luminescence; Mn2+ added to activate the integrin | inhibition, % at 10 µM | 93,000 tested, 0.54% active;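 active = primary inhibition of 50% or more at 10 µM, then 40% or more on retest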
CYP2C9 inh = human CYP2C9 inhibition. 96,000 tested, 20% active. CYP2C9 Supersomes, luciferin-H conversion, luminescence. AID 777. P11712. inhibition, % at 5 µM;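 active = blocking of liver enzyme CYP2C9 beyond about 50% at 5 µM, limit read from the data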
Target sequence (P11712 whole entry, looked up): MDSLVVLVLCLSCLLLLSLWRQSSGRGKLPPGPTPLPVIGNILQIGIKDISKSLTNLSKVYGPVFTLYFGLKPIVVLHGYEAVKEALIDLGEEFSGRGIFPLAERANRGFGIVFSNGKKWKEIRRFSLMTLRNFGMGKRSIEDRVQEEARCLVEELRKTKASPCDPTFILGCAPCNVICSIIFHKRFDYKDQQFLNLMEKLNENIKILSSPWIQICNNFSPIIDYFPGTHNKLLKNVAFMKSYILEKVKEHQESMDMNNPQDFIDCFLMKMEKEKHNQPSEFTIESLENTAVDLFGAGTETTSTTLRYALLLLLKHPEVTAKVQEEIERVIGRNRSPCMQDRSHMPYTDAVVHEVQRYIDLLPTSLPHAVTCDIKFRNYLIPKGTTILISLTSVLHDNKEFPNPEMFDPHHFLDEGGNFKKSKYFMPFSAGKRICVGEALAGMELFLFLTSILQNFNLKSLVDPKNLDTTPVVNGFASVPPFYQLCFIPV
CYP2C9 activ = CYP2C9 (human) activation. P11712. recombinant CYP2C9, luciferin-H conversion, luminescence; active compounds read high; factor 1 = untreated enzyme, 0 = blocked. activation factor at 5 µM. 96,000 tested, 1.4% active;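 active = activation factor of 2 or more for CYP2C9 at a 5 µM dose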;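 also: 0 = sulfaphenazole-blocked wells and 1 = vehicle-only wells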
* marks the source's active call; other numbers are inactive results; x = not tested or not shown.

SMILES	CYP2C19 activ	CD11b adhes enh	CYP2C19 inh	Mac1 fbg inh	CYP2C9 inh	CYP2C9 activ
Cc1cc(Cl)ccc1OCCCC(=O)N1CCN(C)CC1	0.5	x	51*	x	-114	2.1*
COc1ccccc1NC(=O)C1=C(C)NC(=O)NC1c1ccccc1F (stereo unspecified)	1.1	-2	-7	-46	-60	1.6
Cc1[nH]n(-c2ccccc2)c(=O)c1/C=N\NC(=O)C1COc2ccccc2O1 (stereo unspecified)	x	-3	x	50	x	x
Cc1cc2ncn(/N=C/c3cc(Br)ccc3O)c2cc1C	0.7	17	31	4	61*	0.4
CNC(=O)N(C1=NCC(C)S1)c1ccc(F)cc1F (stereo unspecified)	0.4	-2	62*	-16	26	0.7
CCCCC(NC(C)=O)c1nc2ccccc2n1CCCC (stereo unspecified)	0.9	4	11	8	6	0.9
CN(C)C(=O)NC(O)C(Cl)Cl (stereo unspecified)	1	-3	-1	-8	-4	1
COc1ccc(CCNS(=O)(=O)c2ccc3c(c2)OCCO3)cc1	0.2	-2	76*	-8	24	0.8
CN(CCc1ccccn1)C1CC(=O)N(c2ccc(Cl)cc2)C1=O (stereo unspecified)	0.7	1	28	3	-25	1.3
O=C(NCCCn1ccnc1)c1cn(Cc2ccc(F)cc2)nn1	0.1	-2	94*	-23	60*	0.4
CCS(=O)(=O)N1CCCC(C(=O)NCCN2CCC(Cc3ccccc3)CC2)C1 (stereo unspecified)	1	x	5	x	2	1
CCN1C(=O)NC(c2cccnc2)C(C(=O)OC)=C1C (stereo unspecified)	1	1	0	-23	1	1
COc1cc(C(=O)NCc2ccco2)cc(OC)c1OC	0.7	2	33	-5	7	0.9
O=C(O)c1nn(-c2ccccc2)ccc1=O	1	0	-2	-15	1	1
CSCCC(NC(=O)c1cncc(Br)c1)C(=O)O (stereo unspecified)	0.8	-5	17	1	15	0.9
Cc1nn(C(=O)CN2C(=O)c3ccccc3C2=O)c(C)c1Br	1	x	-2	x	-1	1
CCOc1ccccc1N1C(=O)CC(N(O)c2ccccc2)C1=O (stereo unspecified)	0.1	0	93*	4	-8	1.1
CCN1CCN(c2ccc(NC(=O)c3cccnc3)cc2Cl)CC1	1	2	-5	12	25	0.7
CC(=O)Nc1ccc(S(=O)(=O)N2CCCN(S(=O)(=O)c3ccc(C)cc3)CC2)cc1	0.7	-6	29	19	43	0.6
O=C(CSc1nnc(-c2ccccc2)c(-c2ccccc2)n1)N1CCOCC1	0.8	-3	19	-3	25	0.7
O=C(CSc1nc2ccccc2n1CCc1ccccc1)NC1CCS(=O)(=O)C1 (stereo unspecified)	0	-6	96*	-4	99*	0
COc1ccc(-c2noc(CN3CCC(Cc4ccccc4)CC3)n2)cc1	0.3	0	66*	7	71*	0.3
CC(Oc1ccc(Cl)cc1)C(=O)NCCCn1ccnc1 (stereo unspecified)	0	-4	100*	-24	89*	0.1
CN1C(=O)C(O)(CC(=O)c2ccccn2)c2cc(Br)ccc21 (stereo unspecified)	0.3	-5	67*	-4	6	0.9
C=CCn1c(SCC(=O)Nc2cc(C)on2)nc2sc(CC)cc2c1=O	0.9	-1	5	18	72*	0.3
SMILES	CYP2C19 activ	CD11b adhes enh	CYP2C19 inh	Mac1 fbg inh	CYP2C9 inh	CYP2C9 activ
CC(C)(C)NC(=O)c1cccc(NC(=O)c2cccc(O)c2)c1	1.1	x	-7	x	17	0.8
CC1(C)Cc2cccc(OCC(=O)NC3CC3)c2O1	0.6	0	45	0	18	0.8
CCOC(=O)CSc1nnc(NC(=O)c2cccc([N+](=O)[O-])c2)s1	x	-4	x	54	x	x
O=C(CCC(=O)c1ccc(F)cc1)Nc1cc(Cl)cc(Cl)c1	0.5	x	52*	x	46	0.5
Cc1ccccc1OC(C)C(=O)NC1CCCC1 (stereo unspecified)	0.3	4	74*	23	42	0.6
O=C1C2C3C=CC(C3=C(c3ccccc3)c3ccccc3)C2C(=O)N1CCO (stereo unspecified)	0.9	2	15	4	18	0.8
O=C(O)/C=C/C(=O)Nc1ccccc1C(=O)Nc1ccccc1	1.5	-3	-48	-6	4	1
COc1ccc(OC)c(-c2cc(C(=O)NCCN3CCOCC3)no2)c1	1.1	2	-10	-9	-88	1.9
O=C(CSc1nc2ccccc2[nH]1)c1ccco1	0.3	0	65*	-16	39	0.6
Cc1oc(C(=O)O)cc1COc1ccc2c3c(c(=O)oc2c1C)CCCC3	1	-1	-4	-13	-14	1.1
Cc1cc(C)c(S(=O)(=O)N(C)CC(=O)NC2CCCC2)c(C)c1	0.2	-2	80*	-12	-124	2.2*
Cc1ccc(-c2nn(-c3ccccc3)cc2C2SCC(=O)N2Cc2ccccc2)o1 (stereo unspecified)	0.9	2	8	11	45	0.5
Cc1cc(NC(=O)COC(=O)c2cc(S(=O)(=O)N3CCOCC3)ccc2N2CCCCC2)no1	0.9	-3	12	2	18	0.8
Cc1cccc(N2CCN(CC(O)COCc3cccs3)CC2)c1C (stereo unspecified)	x	-1	x	7	x	x
O=C(CN1C(=O)C2CC=CCC2C1=O)OCCN1C(=O)c2ccccc2C1=O (stereo unspecified)	0.9	4	12	-7	11	0.9
CCNC(=O)C1CC(=O)N(Cc2ccc3c(c2)OCO3)C(=Nc2ccc(OCC)cc2)S1 (stereo unspecified)	1.1	1	-5	-20	-13	1.1
CCOC(=O)C1CCN(C(=O)C2CCCCC2)CC1	0.8	4	18	4	8	0.9
COc1ccc(-c2noc(C3CCCN(S(=O)(=O)c4cccc(Cl)c4)C3)n2)cc1OC (stereo unspecified)	0.1	-3	94*	4	87*	0.1
CN(C(=O)c1ccncc1)c1nnc(-c2cccnc2)s1	0.1	1	93*	-15	100*	0
COC(=O)CSc1nc(C)c(Oc2ccccc2)c(=O)[nH]1	0.4	-2	64*	-5	-9	1.1
CC(=O)/C(=N\Nc1ccc(C)cc1)N1CCOCC1	0.2	-2	80*	11	36	0.6
